Screening data as filed in PubChem BioAssay.
In the library only some 21% were active in any assay of this set; here they are far more common.
DRD3 antagonist: qHTS of D3 Dopamine Receptor Antagonist: qHTS | D(3) dopamine receptor (Homo sapiens), P35462 | D3R cells, DiscoveRx beta-arrestin luminescence, antagonist mode; stronger effect = lower value | max response, negative = inhibition, % | 2.5% of 360,000 active | AID 652054, 2013; in the data active = max response below about -50%; inconclusive = no clear call, values can overlap the other calls; note: % is set by controls: 0 for no effect and ±100 for the full control effect
Target sequence (P35462 whole entry, looked up): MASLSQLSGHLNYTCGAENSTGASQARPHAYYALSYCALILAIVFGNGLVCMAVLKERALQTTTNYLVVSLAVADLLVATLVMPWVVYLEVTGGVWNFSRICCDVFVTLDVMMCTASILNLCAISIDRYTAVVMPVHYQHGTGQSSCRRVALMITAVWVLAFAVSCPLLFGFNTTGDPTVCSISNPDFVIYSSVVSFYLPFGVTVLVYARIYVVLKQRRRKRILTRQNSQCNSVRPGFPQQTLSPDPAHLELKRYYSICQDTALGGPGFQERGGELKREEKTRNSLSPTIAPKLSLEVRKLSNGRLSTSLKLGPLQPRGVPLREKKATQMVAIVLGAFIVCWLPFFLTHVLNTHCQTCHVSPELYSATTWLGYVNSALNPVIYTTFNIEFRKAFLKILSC
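Cells plated overnight at 1500 cells/well, then exposed to library compounds with dopamine controls for 90 minutes at 37 degrees C. DiscoveRx reagent added for 30–60 minutes at room temperature; luminescence read, quantitative HTS format.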
D3 ag: qHTS of D3 Dopamine Receptor Agonist: qHTS | D(3) dopamine receptor (Homo sapiens), P35462 | D3R DiscoveRx beta-arrestin cells, luminescence, 90 min | max activation, % | 0.58% of 410,000 active | AID 652048, 2013; in the data active = max activation above about 30%; note: 0% is about no effect
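Agonist-mode cell screen: cells plated at 1500/well and incubated overnight at 37 °C, then exposed to library compounds for 90 min at 37 °C. Detection reagent was added for 30–60 min at room temperature, and luminescence was read.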
IL-1B inflam inh: qHTS for Inhibitors of Inflammasome Signaling: IL-1-beta AlphaLISA Primary Screen; THP-1 LPS/ATP IL-1B secretion, AlphaLISA, 16 h; stronger effect = lower value; activity change, % at 57.5 µM; 4.7% of 360,000 active; in the data active = activity change below about -50%; inconclusive = mostly about -30% to -49%; note: % is set by controls: 0 for no effect and ±100 for the full control effect
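THP-1 cells pretreated 1 hr with compounds (up to 57.5 uM final), then stimulated with LPS (250 ng/mL final) plus ATP (1.25 mM final); secreted IL-1B measured by AlphaLISA after 16 hr, decreased signal indicating inhibition.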
ClpP mod: qHTS Assay for Activators of ClpP | purified B. subtilis ClpP, FRET peptide cleavage, 20 min | Potency, µM (doses to about 57.5 µM), for inactives: top-dose activity change, negative = active | 1.9% of 340,000 active; active = well fitted falling curve with a large enough effect; inconclusive = small, poorly fitted or top-dose-only effect; inactive = no such curve, though single readings can be large or run the other way; note: potency is the fitted concentration of half-maximal effect; the source files actives as falling curves though it sought activators and does not explain the sign; nearly all actives have a fitted effect of over 65% in size
Target sequence (P80244 whole entry, looked up): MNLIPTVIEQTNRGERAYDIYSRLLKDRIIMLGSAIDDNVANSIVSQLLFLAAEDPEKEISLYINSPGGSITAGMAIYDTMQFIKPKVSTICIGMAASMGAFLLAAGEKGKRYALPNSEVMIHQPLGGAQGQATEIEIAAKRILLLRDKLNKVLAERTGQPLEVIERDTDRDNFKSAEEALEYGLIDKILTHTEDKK
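FRET quenching reversal measured ClpP activation: 10 microg/mL B. subtilis ClpP at pH 8 with the FRET-FV decapeptide, read at 430 nm after 320 nm excitation. The 20-min minus 0-min signal was scaled between DMSO/no-enzyme wells and ADEP (5.8 microM final).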
TDP1 cell noCPT: qHTS for Inhibitors of human tyrosyl-DNA phosphodiesterase 1 (TDP1): qHTS in cells in absence of CPT; DT40 Tdp1-/- hTDP1 cells, no CPT, ATP luminescence, 48 h; 15% of 420,000 active; Potency, µM (doses to about 46.2 µM), inactives show at the top dose activity change, negative = growth inhibition, usual class: inhibitors; note: potency is the fitted concentration of half-maximal effect; % is set by controls: 0 for no effect and ±100 for the full control effect; nearly all actives have a fitted effect of over 55% in size
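Luminescent ATP content (CellTiter-Glo) served as the growth readout. Knockout chicken DT40 cells expressing human TDP1 were exposed to compounds without camptothecin for a minimum 48 hr at 37 °C.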
TDP1 cell CPT: qHTS for Inhibitors of human tyrosyl-DNA phosphodiesterase 1 (TDP1): qHTS in cells in presence of CPT. chicken DT40 Tdp1-/-;hTDP1 cells + 20 nM CPT, ATP luminescence, 48 h. Potency, µM (highest dose often 46.2 µM), for the others: top-dose activity change, negative = growth inhibition, most hits filed as inhibitors. 12% of 420,000 active; note: potency is the fitted concentration of half-maximal effect; % is set by controls: 0 for no effect and ±100 for the full control effect; nearly all actives have a fitted effect of over 55% in size
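Chicken DT40 Tdp1-/- cells complemented with human TDP1, 400 cells/well, exposed to compounds plus 20 nM camptothecin for at least 48 h at 37 C; viability read as ATP content by CellTiter-Glo luminescence.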
An asterisk follows results filed as active. Unless noted, calls come from the whole dose curve; as a rule, active = well fitted inhibition curve with a large enough effect; inconclusive = small, poorly fitted or top-dose-only effect; inactive = flat fitted curve, though single readings scatter.

Results for O=C(COC(=O)Cc1n[nH]c(=O)c2ccccc12)Nc1cccc(C(F)(F)F)c1 ?
DRD3 antagonist: -9.1; D3 ag: -6.7; IL-1B inflam inh: 25.0; TDP1 cell noCPT: -14.3%; TDP1 cell CPT: -0.1%

How did CCC1(CC)NC(=S)NC1=S do in these assays?
DRD3 antagonist: -9.9; D3 ag: 3.2; IL-1B inflam inh: 0.4; ClpP mod: 28.2µM*; TDP1 cell noCPT: 3.8%; TDP1 cell CPT: 13.9%

Results for CCOC(=O)c1sc(NC(=O)C2CCC2)cc1C ?
DRD3 antagonist: -12.8; D3 ag: -1.7; IL-1B inflam inh: inconclusive; ClpP mod: -3.1%; TDP1 cell noCPT: 20.6µM*; TDP1 cell CPT: -9.5%

How did CCOc1ccc(CNc2ccc(N3CCN(Cc4ccccc4)CC3)cc2)cc1 do in these assays?
DRD3 antagonist: -62.2*; D3 ag: -21.2; IL-1B inflam inh: -1.2; TDP1 cell noCPT: inconclusive; TDP1 cell CPT: inconclusive

How did CS(=O)(=O)N(CC(=O)Nc1ccccc1C(=O)NCCc1ccccc1)c1ccc2c(c1)OCCO2 do in these assays?
DRD3 antagonist: -7.6; D3 ag: -4.8; IL-1B inflam inh: -14.4; ClpP mod: -21.5%; TDP1 cell noCPT: 20.6µM*; TDP1 cell CPT: 29.1µM*

Results for Cc1cc(O)c2/c(=N\N)c(-c3csc(C)n3)coc2c1 ?
DRD3 antagonist: -8.5; D3 ag: 7.3; IL-1B inflam inh: 5.7; TDP1 cell noCPT: -12.3%; TDP1 cell CPT: 7.4%

How did OC(C#CCN1CCCCC1)c1ccccc1 (stereo unspecified) do in these assays?
DRD3 antagonist: -50.6*; D3 ag: -14.2; IL-1B inflam inh: 3.6; ClpP mod: 2.0%; TDP1 cell noCPT: -11.3%; TDP1 cell CPT: -9.5%

What do the screens show for `Cc1ccc2c(c1)c1c3n2CCN(C(=O)c2ccc(C(F)(F)F)cc2)C3CCC1` (stereo unspecified)?
D3 ag: 3.8; ClpP mod: -5.4%

Results for O=c1cnc2cnc(Nc3ccccc3)nc2n1C[C@H]1CCCO1 ?
TDP1 cell noCPT: 9.2µM*; TDP1 cell CPT: 8.2µM*

What do the screens show for `COc1cccc(NC(=O)CC(C)=O)c1`?
DRD3 antagonist: 17.8; D3 ag: 1.6; IL-1B inflam inh: -3.0; ClpP mod: -3.2%; TDP1 cell noCPT: -16.1%; TDP1 cell CPT: -6.8%

How did O=C(O)CSc1nnc(-c2ccc(Cl)cc2Cl)n1-c1ccc(Br)cc1 do in these assays?
DRD3 antagonist: inconclusive; D3 ag: 6.3; IL-1B inflam inh: 7.4; TDP1 cell noCPT: -3.0%; TDP1 cell CPT: -5.7%

Results for O=S(=O)(NC1CCCC1)c1ccc(S(=O)(=O)N2CCc3ccccc32)cc1 ?
DRD3 antagonist: 11.4; D3 ag: 5.9; IL-1B inflam inh: 0.8; ClpP mod: 0.9%; TDP1 cell noCPT: 16.4µM*; TDP1 cell CPT: 16.4µM*

What do the screens show for `Cn1c(=O)c2sccc2n2c(CCCC(=O)Nc3ccc(Cl)cc3)nnc12`?
D3 ag: 9.3; ClpP mod: -1.2%; TDP1 cell noCPT: inconclusive; TDP1 cell CPT: 20.6µM*

Results for CCn1c(N2CCN(S(=O)(=O)CC)CC2)nc2ccccc21 ?
DRD3 antagonist: 3.6; D3 ag: 5.2; IL-1B inflam inh: 26.3; ClpP mod: -6.3%; TDP1 cell noCPT: -0.3%; TDP1 cell CPT: 4.9%

What do the screens show for `Cc1ccc(C)c(NC(=O)CN(C)C(=O)CC2OC(=O)c3ccccc32)c1` (stereo unspecified)?
DRD3 antagonist: 20.7; D3 ag: -4.0; IL-1B inflam inh: 0.7; ClpP mod: -12.7%; TDP1 cell noCPT: 0.3%; TDP1 cell CPT: inconclusive

What do the screens show for `CCn1c(N2CCN(S(=O)(=O)c3ccc(F)cc3)CC2)nc2ccccc21`?
DRD3 antagonist: -7.3; D3 ag: 10.4; IL-1B inflam inh: -58.9*; ClpP mod: -4.7%; TDP1 cell noCPT: 14.6µM*; TDP1 cell CPT: inconclusive

Results for COc1cccc(-c2cc(C(=O)Nc3c(C)nn(Cc4ccccc4)c3C)no2)c1 ?
DRD3 antagonist: 31.5; D3 ag: 11.4; IL-1B inflam inh: -27.7; ClpP mod: 0.3%; TDP1 cell noCPT: 18.4µM*; TDP1 cell CPT: inconclusive

How did Cc1cc(Br)cc(C)c1NC(=S)NC(=O)CC(C)C do in these assays?
DRD3 antagonist: 7.9; D3 ag: 2.4; IL-1B inflam inh: 51.2; ClpP mod: -0.8%; TDP1 cell noCPT: inconclusive; TDP1 cell CPT: inconclusive

What do the screens show for `CCOC(=O)c1c(NC(=O)c2nn(C)cc2[N+](=O)[O-])sc(C)c1C`?
DRD3 antagonist: 7.7; D3 ag: -0.7; IL-1B inflam inh: -4.1; TDP1 cell noCPT: 6.1%; TDP1 cell CPT: -5.2%

How did COc1ccc(C2=NOC(C(=O)NCc3ccc(F)cc3)C2)cc1OC (stereo unspecified) do in these assays?
DRD3 antagonist: -24.2; D3 ag: 7.8; IL-1B inflam inh: 56.2; ClpP mod: -1.4%; TDP1 cell noCPT: 5.8µM*; TDP1 cell CPT: 5.8µM*

How did O=C(NCc1ccccc1)C1Cc2c(-c3cccc(F)c3)ccnc2O1 (stereo unspecified) do in these assays?
DRD3 antagonist: -50.2*; D3 ag: -8.4; IL-1B inflam inh: 74.2; ClpP mod: -5.2%; TDP1 cell noCPT: 0.92µM*; TDP1 cell CPT: 0.92µM*

How did CCN(Cc1ccccc1)C(=O)CCc1nc(-c2ccc(C)cc2)no1 do in these assays?
DRD3 antagonist: 0.0; D3 ag: -12.0; IL-1B inflam inh: -0.1; ClpP mod: 2.6%; TDP1 cell noCPT: 23.1µM*; TDP1 cell CPT: 29.1µM*
